# Measurements from PubChem BioAssay.
# Records with an inconclusive call do not appear. Activity calls are given as the source filed them.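 How the source made its calls, unless noted: active means normalized viability below 100% at a tested concentration; inactive means the rest.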
# Experiments:
# [1] = viability loss in pontine glioma line – cell-based, SU-DIPG-XVII, MIPE5.0, CellTiter-Glo, qHTS, dose response (AID 1347060; cut-off not given, nearly all actives have AC50 up to about 26 µM;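 on AC50: cells exposed to compound for 48 hours before viability readout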); conditions: CellTiter-Glo ATP luminescence
# [2] = viability loss in pontine glioma line – cell-based, SU-DIPG-XIII, MIPE4.0, CellTiter-Glo, qHTS, dose response (AID 1347061; cut-off not given, nearly all actives have AC50 up to about 37 µM;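 further: cells exposed to compound for 48 hours before readout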); conditions: CellTiter-Glo ATP luminescence
# [3] = viability loss in pontine glioma line – cell-based, JHH-DIPG-1, MIPE4.0, CellTiter-Glo, qHTS, dose response (AID 1347062; cut-off not given, nearly all actives have AC50 up to about 27 µM;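 on AC50: cells exposed to compound for two days before readout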); conditions: JHH-DIPG-1 viability, CellTiter-Glo ATP luminescence
# [4] = viability loss in pontine glioma line – cell-based, SU-DIPG-IV, MIPE4.0, CellTiter-Glo, qHTS, dose response (AID 1347063; cut-off not given, nearly all actives have AC50 up to about 30 µM;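 further: compound exposure lasted 48 hours before the viability readout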); conditions: CellTiter-Glo ATP luminescence
# [5] = viability loss in pontine glioma line – cell-based, SU-DIPG-XIII, MIPE5.0, CellTiter-Glo, qHTS, dose response (AID 1347064; cut-off not given, nearly all actives have AC50 up to about 23 µM;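 on AC50: cells exposed to compound for 48 hours before the viability read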); conditions: CellTiter-Glo ATP luminescence
# [6] = viability loss in pontine glioma line – cell-based, SU-DIPG-XXV, MIPE5.0, CellTiter-Glo, qHTS, dose response (AID 1347065; cut-off not given, nearly all actives have AC50 up to about 26 µM;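 further: cells exposed to compound for 48 hours before ATP readout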); conditions: CellTiter-Glo ATP luminescence
# [7] = growth inhibition of DIPG cells – cell-based, MIPE4.0 library, CellTiter-Glo luminescence, qHTS (AID 1347066; cut-off not given, nearly all actives have AC50 up to about 30 µM;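 further: cells exposed to compound for 48 hours before readout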); conditions: SU-DIPG-VI viability, CellTiter-Glo ATP luminescence
# [8] = JHH-DIPG-1 glioma cell viability, MIPE5.0 library, CellTiter-Glo luminescence, qHTS (AID 1347067; cut-off not given, nearly all actives have AC50 up to about 26 µM;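 further: cells exposed to compound for 48 hours before readout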); conditions: JHH-DIPG-1 glioma viability, CellTiter-Glo ATP luminescence
# [9] = growth inhibition of DIPG cells – cell-based, MIPE5.0 library, qHTS (AID 1347068; cut-off not given, nearly all actives have IC50 up to about 30 µM;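 on IC50: cells exposed to compound for 48 hours before viability readout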); conditions: SU-DIPG-XXV viability
# [10] = system: Neuropilin-2 / VEGF-C interaction (human); assay: small molecules blocking Neuropilin-2/VEGF-C interaction – biochemical, microplate binding format, z-score (AID 743281; call rule not given here); conditions: microplate NRP2/VEGF-C binding assay; stronger effect = lower value
# [11] = GFP-Q80 aggregate reduction, neuronal-like cells, cell-based, NGF-treated PC12, GFPQ80 (AID 1614); conditions: PC12 NGF-treated GFP-polyQ80 inclusion reduction;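 further: lower means fewer inclusions and 0 means no inclusions at all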
# [12] = target: ATP-dependent translocase ABCB1 (Homo sapiens) (UniProt P08183); assay: P-glycoprotein substrate transport blockade – cell-based (AID 377; in the data active means fluorescence slope change above about 50%); conditions: MDR1-expressing cells, fluorescent substrate accumulation slope; stronger effect = higher value; concentration not given here
# [13] = compounds altering circadian rhythm period length – cell-based, LOPAC library, luminescence reporter (AID 2774; call rule not given here;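 further: values are relative to mean of DMSO wells on each plate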); conditions: circadian reporter cells, at 7 µM, actives lie on both sides
# [14] = system: Hepatitis C virus NS3 helicase; assay: blockers of NS3h binding to ssDNA – biochemical, fluorescence polarization, LOPAC1280 library, primary screen (AID 687035; in the data active means inhibition above about 37%); conditions: Purified HCV NS3 helicase, Cy5-dT15 ssDNA binding fluorescence polarization; stronger effect = higher value; concentration not given here
# [15] = compounds altering Cy5-DNA-NS3h complex signal – biochemical, LOPAC1280, artefact control for HCV NS3 helicase inhibitor project (AID 687037; call rule not given here); conditions: Cy5-DNA-NS3h complex fluorescence interference counterscreen
# [16] = drug combination growth inhibition, ovarian cancer – cell-based, oncology-focused library, rucaparib conditional, profiling panel (AID 1508598); conditions: patient-derived ovarian cancer cells, CellTiter-Glo viability, 144 h, stronger effect = lower value
# Sequence of ATP-dependent translocase ABCB1 (Homo sapiens) (P08183 whole entry, looked up): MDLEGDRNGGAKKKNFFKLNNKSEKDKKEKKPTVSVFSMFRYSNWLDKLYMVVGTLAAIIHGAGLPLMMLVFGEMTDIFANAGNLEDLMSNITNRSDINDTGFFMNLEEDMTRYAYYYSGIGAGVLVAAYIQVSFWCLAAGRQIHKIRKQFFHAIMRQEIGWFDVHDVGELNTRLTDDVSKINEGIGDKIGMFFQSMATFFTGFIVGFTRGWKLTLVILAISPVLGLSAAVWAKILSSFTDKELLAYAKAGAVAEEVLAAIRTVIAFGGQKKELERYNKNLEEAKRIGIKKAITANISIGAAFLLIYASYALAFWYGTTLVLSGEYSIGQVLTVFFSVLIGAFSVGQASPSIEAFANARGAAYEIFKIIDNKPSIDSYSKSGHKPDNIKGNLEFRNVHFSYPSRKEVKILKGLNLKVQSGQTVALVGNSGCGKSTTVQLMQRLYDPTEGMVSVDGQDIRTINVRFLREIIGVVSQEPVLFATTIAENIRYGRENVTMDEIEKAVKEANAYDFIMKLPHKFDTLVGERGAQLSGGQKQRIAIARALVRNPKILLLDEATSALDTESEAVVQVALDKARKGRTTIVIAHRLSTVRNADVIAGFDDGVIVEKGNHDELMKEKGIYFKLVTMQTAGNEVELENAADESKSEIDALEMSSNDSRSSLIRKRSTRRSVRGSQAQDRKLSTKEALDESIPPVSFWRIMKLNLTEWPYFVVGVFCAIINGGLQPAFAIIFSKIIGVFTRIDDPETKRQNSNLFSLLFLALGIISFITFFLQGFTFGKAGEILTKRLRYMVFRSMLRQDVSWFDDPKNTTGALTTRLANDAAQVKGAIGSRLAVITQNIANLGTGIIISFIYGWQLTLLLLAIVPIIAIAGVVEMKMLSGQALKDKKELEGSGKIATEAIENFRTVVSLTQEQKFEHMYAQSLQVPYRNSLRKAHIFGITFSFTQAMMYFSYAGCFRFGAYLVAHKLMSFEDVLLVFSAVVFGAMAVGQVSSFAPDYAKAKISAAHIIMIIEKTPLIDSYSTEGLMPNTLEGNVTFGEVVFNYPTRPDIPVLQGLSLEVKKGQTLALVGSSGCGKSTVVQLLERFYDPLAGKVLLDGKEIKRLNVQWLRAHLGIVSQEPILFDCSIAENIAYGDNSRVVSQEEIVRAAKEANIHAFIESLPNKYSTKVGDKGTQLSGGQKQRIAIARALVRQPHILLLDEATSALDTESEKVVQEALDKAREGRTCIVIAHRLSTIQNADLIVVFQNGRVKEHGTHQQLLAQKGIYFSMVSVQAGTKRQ
smiles,measurement,setting,value
C[C@]12C=CC(=O)C=C1CC[C@@H]1[C@@H]2C(=O)C[C@@]2(C)[C@H]1CC[C@]2(O)C(=O)CO,outcome,[1],inactive
same,outcome,[2],inactive
same,outcome,[3],inactive
same,outcome,[4],inactive
same,outcome,[5],inactive
same,outcome,[6],inactive
same,outcome,[7],inactive
same,outcome,[8],inactive
same,outcome,[9],inactive
CC(C)Oc1ccc2c(=O)c(-c3ccccc3)coc2c1,z-score,[10],0.0143 (inactive)
same,outcome,[1],inactive
same,outcome,[2],inactive
same,outcome,[3],inactive
same,outcome,[4],inactive
same,outcome,[7],inactive
same,outcome,[8],inactive
same,outcome,[9],inactive
CC(=O)OCC[N+](C)(C)C,inclusion score,[11],2
CN(C)CC/C=C1\c2ccccc2COc2ccccc21,fluorescence slope change,[12],109% (active)
same,period change,[13],0.025 h (inactive)
same,inhibition,[14],-5% (inactive)
same,fluorescence ratio (interference),[15],1 (inactive)
CC(=O)[C@H]1CC[C@H]2[C@@H]3C[C@H](C)C4=CC(=O)CC[C@]4(C)[C@H]3[C@@H](O)C[C@]12C,fluorescence slope change,[12],55.7% (active)
CCN(CC)C(=S)SSC(=S)N(CC)CC,fluorescence slope change,[12],81.8% (active)
same,period change,[13],-0.07 h (inactive)
same,inhibition,[14],-3% (inactive)
same,fluorescence ratio (interference),[15],1 (inactive)
same,z-score,[10],-0.138 (inactive)
same,AC50,[1],0.934 µM (active)
same,AC50,[2],0.0105 µM (active)
same,AC50,[3],0.00935 µM (active)
same,AC50,[4],0.0209 µM (active)
same,AC50,[5],0.934 µM (active)
same,AC50,[6],0.833 µM (active)
same,AC50,[7],0.00372 µM (active)
same,AC50,[8],0.934 µM (active)
same,outcome,[9],inactive
same,viability,"[16]; at 0.000305 µM, OCI-C5x cells, with rucaparib 10 µM, 100% = cells with rucaparib alone",117% (inactive)
same,viability,"[16]; at 0.000305 µM, OCI-C5x cells, without rucaparib",126% (inactive)
same,viability,"[16]; at 0.000305 µM, OCI-P5x cells, with rucaparib 20 µM, 100% = cells with rucaparib alone",78.8% (active)
same,viability,"[16]; at 0.000305 µM, OCI-P5x cells, without rucaparib",89.7% (active)
same,viability,"[16]; at 0.00122 µM, OCI-C5x cells, with rucaparib 10 µM, 100% = cells with rucaparib alone",122% (inactive)
same,viability,"[16]; at 0.00122 µM, OCI-C5x cells, without rucaparib",146% (inactive)
same,viability,"[16]; at 0.00122 µM, OCI-P5x cells, with rucaparib 20 µM, 100% = cells with rucaparib alone",76.6% (active)
same,viability,"[16]; at 0.00122 µM, OCI-P5x cells, without rucaparib",90.8% (active)
same,viability,"[16]; at 0.00488 µM, OCI-C5x cells, with rucaparib 10 µM, 100% = cells with rucaparib alone",117% (inactive)
same,viability,"[16]; at 0.00488 µM, OCI-C5x cells, without rucaparib",130% (inactive)
same,viability,"[16]; at 0.00488 µM, OCI-P5x cells, with rucaparib 20 µM, 100% = cells with rucaparib alone",75.9% (active)
same,viability,"[16]; at 0.00488 µM, OCI-P5x cells, without rucaparib",86.5% (active)
same,viability,"[16]; at 0.0195 µM, OCI-C5x cells, with rucaparib 10 µM, 100% = cells with rucaparib alone",128% (inactive)
same,viability,"[16]; at 0.0195 µM, OCI-C5x cells, without rucaparib",126% (inactive)
same,viability,"[16]; at 0.0195 µM, OCI-P5x cells, with rucaparib 20 µM, 100% = cells with rucaparib alone",74.6% (active)
same,viability,"[16]; at 0.0195 µM, OCI-P5x cells, without rucaparib",78.5% (active)
same,viability,"[16]; at 0.0781 µM, OCI-C5x cells, with rucaparib 10 µM, 100% = cells with rucaparib alone",120% (inactive)
same,viability,"[16]; at 0.0781 µM, OCI-C5x cells, without rucaparib",120% (inactive)
same,viability,"[16]; at 0.0781 µM, OCI-P5x cells, with rucaparib 20 µM, 100% = cells with rucaparib alone",104% (inactive)
same,viability,"[16]; at 0.0781 µM, OCI-P5x cells, without rucaparib",131% (inactive)
same,viability,"[16]; at 0.313 µM, OCI-C5x cells, with rucaparib 10 µM, 100% = cells with rucaparib alone",135% (inactive)
same,viability,"[16]; at 0.313 µM, OCI-C5x cells, without rucaparib",136% (inactive)
same,viability,"[16]; at 0.313 µM, OCI-P5x cells, with rucaparib 20 µM, 100% = cells with rucaparib alone",102% (inactive)
same,viability,"[16]; at 0.313 µM, OCI-P5x cells, without rucaparib",129% (inactive)
same,viability,"[16]; at 1.25 µM, OCI-C5x cells, with rucaparib 10 µM, 100% = cells with rucaparib alone",121% (inactive)
same,viability,"[16]; at 1.25 µM, OCI-C5x cells, without rucaparib",135% (inactive)
same,viability,"[16]; at 1.25 µM, OCI-P5x cells, with rucaparib 20 µM, 100% = cells with rucaparib alone",103% (inactive)
same,viability,"[16]; at 1.25 µM, OCI-P5x cells, without rucaparib",116% (inactive)
same,viability,"[16]; at 5 µM, OCI-C5x cells, with rucaparib 10 µM, 100% = cells with rucaparib alone",113% (inactive)
same,viability,"[16]; at 5 µM, OCI-C5x cells, without rucaparib",129% (inactive)
same,viability,"[16]; at 5 µM, OCI-P5x cells, with rucaparib 20 µM, 100% = cells with rucaparib alone",110% (inactive)
same,viability,"[16]; at 5 µM, OCI-P5x cells, without rucaparib",120% (inactive)
COc1cc2nc(N3CCN(C(=O)c4ccco4)CC3)nc(N)c2cc1OC,inhibition,[14],-1% (inactive)
same,fluorescence ratio (interference),[15],0.9 (inactive)
same,z-score,[10],0.105 (inactive)
same,AC50,[4],26.4 µM (active)
same,AC50,[7],14.8 µM (active)
NC(N)=NC(=O)c1nc(Cl)c(N)nc1N,inclusion score,[11],2
same,period change,[13],0.02 h (inactive)
same,inhibition,[14],1% (inactive)
same,fluorescence ratio (interference),[15],0.9 (inactive)
same,z-score,[10],-0.147 (inactive)
same,outcome,[1],inactive
same,AC50,[2],14.8 µM (active)
same,outcome,[3],inactive
same,outcome,[5],inactive
same,outcome,[6],inactive
same,outcome,[7],inactive
same,outcome,[8],inactive
same,outcome,[9],inactive
CN(C)CCN(Cc1ccccc1)c1ccccn1,inclusion score,[11],2
same,z-score,[10],-0.192 (inactive)
CC(=O)OCC(=O)[C@@]1(O)CC[C@H]2[C@@H]3CCC4=CC(=O)C=C[C@]4(C)[C@H]3[C@@H](O)C[C@@]21C,outcome,[2],inactive
same,outcome,[3],inactive
same,outcome,[5],inactive
same,outcome,[6],inactive
same,outcome,[7],inactive
same,outcome,[8],inactive
same,outcome,[9],inactive
C[C@@H](O)[C@H]1C(=O)N2C(C(=O)O)=C(S[C@@H]3CN[C@H](C(=O)N(C)C)C3)[C@H](C)[C@H]12,z-score,[10],-0.132 (inactive)
CC(=O)OCC(=O)[C@@]1(O)CC[C@H]2[C@@H]3CCC4=CC(=O)CC[C@]4(C)[C@H]3C(=O)C[C@@]21C,period change,[13],-0.03 h (inactive)
same,inhibition,[14],-3% (inactive)
same,fluorescence ratio (interference),[15],0.9 (inactive)
same,outcome,[2],inactive
same,outcome,[3],inactive
same,outcome,[4],inactive
same,outcome,[6],inactive
same,outcome,[7],inactive
same,outcome,[8],inactive
same,outcome,[9],inactive
O=C(c1ccccc1)c1ccc2n1CCC2C(=O)O (stereo not given),inclusion score,[11],2
same,period change,[13],-0.025 h (inactive)
same,inhibition,[14],-3% (inactive)
same,fluorescence ratio (interference),[15],1 (inactive)
same,z-score,[10],-0.0903 (inactive)
same,outcome,[1],inactive
same,AC50,[2],8.33 µM (active)
same,outcome,[3],inactive
same,outcome,[4],inactive
same,outcome,[5],inactive
same,outcome,[6],inactive
same,outcome,[7],inactive
same,outcome,[8],inactive
same,outcome,[9],inactive
CCCCc1oc2ccccc2c1C(=O)c1cc(I)c(OCCN(CC)CC)c(I)c1,period change,[13],0.145 h (inactive)
same,inhibition,[14],0% (inactive)
same,fluorescence ratio (interference),[15],0.9 (inactive)
same,z-score,[10],-0.442 (inactive)
same,AC50,[1],13.2 µM (active)
same,AC50,[2],7.43 µM (active)
same,AC50,[3],23.5 µM (active)
same,AC50,[4],1.05 µM (active)
same,AC50,[5],13.2 µM (active)
same,AC50,[7],23.5 µM (active)
same,AC50,[8],16.6 µM (active)
same,IC50,[9],23.5 µM (active)
CCOC(=O)C1=C(COCCN)NC(C)=C(C(=O)OC)C1c1ccccc1Cl (stereo not given),z-score,[10],-0.363 (inactive)
CN(C)CCOC(c1ccccc1)c1ccccc1,inclusion score,[11],2
same,period change,[13],-0.01 h (inactive)
same,inhibition,[14],-1% (inactive)
same,fluorescence ratio (interference),[15],1 (inactive)
same,z-score,[10],-0.533 (inactive)
same,outcome,[3],inactive
same,outcome,[5],inactive
same,outcome,[6],inactive
same,outcome,[7],inactive
same,outcome,[8],inactive
same,outcome,[9],inactive
